In the library only some 3.5% were active in any assay of this set; here they are far more common.
FBW7 activator = FBW7 E3 ligase activators, primary screen, biochemical, AlphaScreen, human. AlphaScreen FBW7–phospho-cyclin E peptide binding, activator screen. normalized activity (activation), % at 26.1 µM. F-box/WD repeat-containing protein 7 (Homo sapiens), Q969H0. hit rate 0.13% among 650,000; in the data active means normalized activity above about 1.9%;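 further: purified mutant Fbw7 with reduced substrate affinity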
Target sequence (Q969H0 whole entry, looked up): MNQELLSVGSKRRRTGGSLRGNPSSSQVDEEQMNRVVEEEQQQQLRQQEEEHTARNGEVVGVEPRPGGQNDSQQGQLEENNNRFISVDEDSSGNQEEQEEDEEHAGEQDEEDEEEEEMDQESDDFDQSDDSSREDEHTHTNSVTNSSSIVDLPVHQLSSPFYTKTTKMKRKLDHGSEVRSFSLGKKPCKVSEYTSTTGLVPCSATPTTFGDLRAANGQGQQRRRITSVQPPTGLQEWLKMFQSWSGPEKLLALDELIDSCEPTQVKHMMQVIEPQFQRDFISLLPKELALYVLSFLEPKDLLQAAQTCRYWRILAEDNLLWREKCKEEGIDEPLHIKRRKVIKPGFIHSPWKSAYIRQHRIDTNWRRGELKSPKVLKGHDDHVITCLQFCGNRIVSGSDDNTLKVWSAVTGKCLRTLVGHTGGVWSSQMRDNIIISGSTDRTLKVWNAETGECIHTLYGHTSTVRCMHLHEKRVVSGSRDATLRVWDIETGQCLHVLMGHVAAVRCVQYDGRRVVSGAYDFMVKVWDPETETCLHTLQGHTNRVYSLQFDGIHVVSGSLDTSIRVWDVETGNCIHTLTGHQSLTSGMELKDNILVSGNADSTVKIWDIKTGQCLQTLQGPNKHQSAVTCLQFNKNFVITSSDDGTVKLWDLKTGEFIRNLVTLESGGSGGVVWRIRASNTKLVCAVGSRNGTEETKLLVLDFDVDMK
TEAD-YAP inh = TEAD-YAP interaction inhibition, primary screen, TEAD-YAP interaction inhibitor project, luminescence, HEK-TIYL cells | TEAD-Gal4/YAP UAS-luciferase luminescence | inhibition, % at 9.12 µM | hit rate 1.4% among 640,000; in the data active means inhibition above about 32%;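 further: 0% = median of test compound wells and 100% = reference inhibitor wells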
MITF inh = MITF inhibitors, primary screen, biochemical, AlphaScreen, human; hit rate 0.91% among 650,000; inhibition, % at 2.6 µM; AlphaScreen MITF homodimerization, bead proximity signal; Microphthalmia-associated transcription factor (Homo sapiens), O75030; AID 1259374, 2018; in the data active means inhibition above about 50%;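 further: 0% = vehicle wells with protein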
GPR151 activ = activators of human GPR151, primary screen, cell-based, PathHunter beta-arrestin, luminescence | G-protein coupled receptor 151 (Homo sapiens), Q8TDV0 | hit rate 1% among 650,000 | AID 1508602, 2020 | PathHunter beta-arrestin GPR151 cells | activation, % at 11.2 µM; in the data active means activation above about 4.9%;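 further: 0% = median of compound wells and 100% = cells with positive control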
GPR151 conf act = GPR151 activators, triplicate retest, confirmation, cell-based, PathHunter beta-arrestin, luminescence | shares compounds with GPR151 activ | GPR151 PathHunter beta-arrestin cells, 90 min; % of EA-reagent control over plate median | activation, % at 11.2 µM | 6,700 tested, under 10 active;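 active means mean percent activation across replicates above the confirmation screen cutoff of 4.91%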
GPR119 ag = GPR119 activators in beta-arrestin cells, counter-screen for GPR151 activator project, cell-based, PathHunter beta-arrestin, luminescence, triplicate; shares compounds with GPR151 activ; 90 min; 0 = compound-well median, 100 = enzyme-acceptor control; activation, % at 11.2 µM; hit rate 0.3% among 6,700; AID 1508611, 2020;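 active means mean percent activation in the counterscreen above 29.09%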;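 further: counterscreen on off-target GPR119 to flag nonselective hits from the GPR151 activator screen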
The depositor's hits bear a star; ! = repeats disagree.

What do the screens show for `COc1ccc(CN(Cc2ccccn2)S(=O)(=O)c2ccc(F)cc2F)cc1OC`?
FBW7 activator: 0.2; TEAD-YAP inh: 5.2; MITF inh: 4.5; GPR151 activ: -0.2

Results for COc1ccc(/C=C2/NC(=O)N(c3cccc(Cl)c3)C2=O)c(OC)c1 ?
FBW7 activator: -0.1; TEAD-YAP inh: -6.2; MITF inh: 18.0; GPR151 activ: 5.7*; GPR151 conf act: 2.4; GPR119 ag: 2.6

Results for COc1ccc(Br)cc1CNC1CCCC1 ?
FBW7 activator: -0.2; TEAD-YAP inh: -9.6; MITF inh: 30.7; GPR151 activ: -0.7

What do the screens show for `CC(Sc1nnc(NC(=O)c2ccccc2)s1)c1nc2ccccc2c(=O)[nH]1` (centres undefined)?
FBW7 activator: -0.1; TEAD-YAP inh: -1.3; MITF inh: 7.4; GPR151 activ: 5.7*; GPR151 conf act: 0.0; GPR119 ag: 4.7

How did Cc1ccc(-n2nc3c(c2NC(=O)c2cccc(F)c2)CS(=O)C3)c(C)c1 (centres undefined) do in these assays?
FBW7 activator: 0.0; TEAD-YAP inh: -10.4; MITF inh: -0.3; GPR151 activ: 5.9*; GPR151 conf act: 1.8; GPR119 ag: 2.0

What do the screens show for `CCOc1c(Br)cc(C2C(C(=O)N3CCOCC3)=C(C)NC3=C2C(=O)CCC3)cc1OC` (centres undefined)?
FBW7 activator: 0.1; TEAD-YAP inh: 3.9; MITF inh: -0.9; GPR151 activ: 6.2*; GPR151 conf act: -0.5; GPR119 ag: -0.9

How did COc1ccccc1OCCn1cc(C(=S)N2CCOCC2)c2ccccc21 do in these assays?
FBW7 activator: -0.2; TEAD-YAP inh: -5.2; MITF inh: 15.4; GPR151 activ: -0.3

What do the screens show for `O=c1c2cc(Cl)ccc2[nH]c(=S)n1C1CCCCC1`?
FBW7 activator: 0.1; TEAD-YAP inh: 2.5; MITF inh: 8.4; GPR151 activ: 0.6

Results for CC(N)(Cc1ccc(O)cc1)C(=O)O (centres undefined) ?
FBW7 activator: -0.2; TEAD-YAP inh: 4.5; MITF inh: 6.4; GPR151 activ: 5.2*!; GPR151 conf act: 0.0; GPR119 ag: 3.1

How did C=CCN1C(=O)C2C(C(=O)Nc3ccc(C(C)C)cc3)C3C=CC2(O3)C1C(=O)NC1CCCCC1 (centres undefined) do in these assays?
FBW7 activator: 0.1; TEAD-YAP inh: -3.3; MITF inh: 5.6; GPR151 activ: -0.5

Results for O=[N+]([O-])c1cc(/C=N/Nc2ccccn2)c(O)c([N+](=O)[O-])c1 ?
FBW7 activator: 0.3; TEAD-YAP inh: -2.6; MITF inh: 14.2; GPR151 activ: 0.2

How did Cc1cc(=O)nc2c3ccccc3n(C(C)C(=O)NCc3cccc(Br)c3)n12 (centres undefined) do in these assays?
FBW7 activator: -0.2; TEAD-YAP inh: 13.9; MITF inh: 5.8; GPR151 activ: 0.4

How did CCN(CC)S(=O)(=O)c1ccc(OC)c(NS(=O)(=O)c2ccccc2[N+](=O)[O-])c1 do in these assays?
FBW7 activator: -0.1; TEAD-YAP inh: -11.2; MITF inh: -16.5; GPR151 activ: 1.5

What do the screens show for `CC(C)(C)n1cccc1C=C1C(=O)NC(=O)NC1=O`?
FBW7 activator: 0.1; TEAD-YAP inh: 16.8; MITF inh: 9.2; GPR151 activ: -1.4

What do the screens show for `CN(CCc1ccccn1)C(=O)c1ccc(N2CC3CC(C2)c2cccc(=O)n2C3)c(NC(=O)c2cccs2)c1` (centres undefined)?
FBW7 activator: -0.1; TEAD-YAP inh: 2.1; MITF inh: 7.3; GPR151 activ: 7.4*; GPR151 conf act: -0.7; GPR119 ag: -3.4

What do the screens show for `OCCCc1ccc(C(O)(C(F)(F)F)C(F)(F)F)o1`?
FBW7 activator: -0.1; TEAD-YAP inh: 7.3; MITF inh: 8.6; GPR151 activ: -0.3

What do the screens show for `COCCCC1CCN(Cc2nc(-c3ccccn3)no2)CC1`?
FBW7 activator: 0.1; TEAD-YAP inh: -9.0; MITF inh: -2.6; GPR151 activ: 6.7*; GPR151 conf act: 0.2; GPR119 ag: -0.3
